For ten compounds, Potency and outcome results are on record in PubChem BioAssay (Tox21).

The nature of experiment [1]: qHTS assay to identify small molecule agonists of the androgen receptor (AR) signaling pathway in the presence of an antagonist - cell viability counter screen (AID 1259379). Note: nearly all actives have a fitted effect of over 25% in size. Note: potency is the fitted concentration of half-maximal effect. In outline: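 Each compound was tested at 15 concentrations on MDA-kb2 cells in the presence of 3.0uM nilutamide. Viability was measured by CellTiter-Fluor fluorescence after a 16 hr incubation at 37C in a CO2-free atmosphere.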
Background: Quantitative high-throughput screening tests each substance at several concentrations.

The nature of experiment [2]: qHTS assay to identify small molecule antagonists of the estrogen receptor beta (ER-beta) signaling pathway - cell viability counter screen (AID 1259382). Note: nearly all actives have a fitted effect of over 55% in size. Note: potency is the fitted concentration of half-maximal effect. The gist of the method: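 CellTiter-Glo ATP luminescence measured after the LiveBLAzer read in the same wells; ER-beta-UAS-bla HEK293T cells, 16 hr compound treatment with 1nM 17-beta-estradiol agonist at 37C, 5% CO2.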

The target in experiment [3] is Thyrotropin receptor (Homo sapiens) (UniProt P16473). Nature of the experiment: qHTS assay to identify small molecule antagonists of the thyroid stimulating hormone receptor (TSHR) signaling pathway (AID 1259385; calls by dose curve; note: nearly all actives have a fitted effect of over 20% in size). The gist of the method:
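TSHR-HEK293 cells were plated and held 18 h at 37C/5% CO2, then given compound plus Ro20-1724 and stimulated with TSH at 1.5 ng/mL final. After 30 min at room temperature, cAMP was detected with cAMP-d2/anti-cAMP-cryptate (1 h) by fluorescence.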

Experiment [4] is described as follows: qHTS assay to identify small molecule agonists of the estrogen receptor alpha (ER-alpha) signaling pathway in the presence of an antagonist - cell viability counter screen (AID 1259386).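 Note: series mostly up to about 92 µM; cells exposed to compounds for 22 h at 37 °C before the viability read; nearly all actives have a fitted effect of over 30% in size.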 The gist of the method:
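Using estrogen-depleted VM7Luc4E2 cells, the 15-concentration compound series was applied together with 10.0nM ICI-182,780 and incubated 22hr at 37C/5% CO2. Cell viability was then scored by CellTiter-Fluor.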

Experiment [5] is described as follows: qHTS assay to identify small molecule antagonists of the progesterone receptor (PR) signaling pathway - cell viability counter screen (AID 1346798). Note: nearly all actives have a fitted effect of over 50% in size. Note: potency is the fitted concentration of half-maximal effect. In outline: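 Cytotoxicity read as CellTiter-Glo luminescence (30 min, room temperature) in the same wells as the beta-lactamase readout. HEK293T PR-UAS-bla cells in charcoal-stripped 2% FBS received compound and R5020, then 16 h at 37C, 5% CO2.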

The nature of experiment [6]: qHTS assay to identify small molecule antagonists of the TGF-beta/Smad signaling pathway - cell viability counter screen (AID 1346824). Note: nearly all actives have a fitted effect of over 50% in size. The gist of the method:
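SBE-bla HEK 293T cells were plated overnight at 37 C, then given compounds in DMSO plus TGF-beta1 (added as 0.25 ng/mL solution) for 5 hr. After the bla read, CellTiter-Glo was added to the same wells and luminescence read after 30 min at room temperature.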

A short description of experiment [7]: qHTS assay to identify small molecule agonists of the TGF-beta/Smad signaling pathway - cell viability counter screen (AID 1346829). Note: top concentration of the series differs between compounds; nearly all actives have a fitted effect of over 45% in size. In outline: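 Luminescence from CellTiter-Glo, read after a 30 min room-temperature incubation, gives cell viability of SBE-bla HEK 293T cells treated 5 hr with compounds at 37 C.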
Experiment [8] is described as follows: qHTS assay to identify small molecule agonists of the TGF-beta/Smad signaling pathway (AID 1346859; active = well fitted activation curve with a large enough effect in the signal ratio in the repeat runs, not every such curve was filed as active; the % refers to the signal ratio; note: series mostly up to about 77 µM). In outline: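 Fluorescence (ex 405 nm; em 460 and 530 nm) was read 2 h after LiveBLAzer FRET substrate at RT. The preceding compound treatment of overnight-plated SBE-bla HEK293T cells lasted 5 h at 37 C.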
For experiment [9], the target named is Thyrotropin-releasing hormone receptor (Homo sapiens) (UniProt P34981). Nature of the experiment: qHTS assay to identify small molecule antagonists of the thyrotropin-releasing hormone receptor (TRHR) signaling pathway (AID 1346877; active = well fitted inhibition curve with a large enough effect in the repeat runs, not every such curve was filed as active; note: potency is the fitted concentration of half-maximal effect). The gist of the method: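 Calcium signal in dye-loaded TRHR/HEK293 cells; compounds added 5 min before TRH (1 nM final); fluorescence monitored 3 min at 1 s steps.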
Chain of Thyrotropin-releasing hormone receptor (Homo sapiens) (P34981 whole entry, looked up): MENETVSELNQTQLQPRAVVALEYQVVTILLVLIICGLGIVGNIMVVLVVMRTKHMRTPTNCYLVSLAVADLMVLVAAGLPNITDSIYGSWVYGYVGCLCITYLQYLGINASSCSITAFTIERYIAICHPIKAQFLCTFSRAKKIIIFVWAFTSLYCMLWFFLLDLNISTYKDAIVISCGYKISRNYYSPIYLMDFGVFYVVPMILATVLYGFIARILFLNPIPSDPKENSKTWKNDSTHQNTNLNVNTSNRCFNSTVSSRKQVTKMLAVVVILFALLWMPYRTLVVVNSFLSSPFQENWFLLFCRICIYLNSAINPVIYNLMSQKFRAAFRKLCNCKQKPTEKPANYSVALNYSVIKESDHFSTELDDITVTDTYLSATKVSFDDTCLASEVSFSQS

Experiment [10] has the same target. The experiment is described as follows: qHTS assay to identify small molecule agonists of the thyrotropin-releasing hormone receptor (TRHR) signaling pathway (AID 1346891; calls by dose curve; note: series mostly up to about 58 µM). In outline:
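Agonist-mode intracellular calcium readout: kinetic fluorescence over 3 min at 1 s intervals after compound addition to TRHR-HEK293 cells (18 h seeded, 2 h dye-loaded at 37 C). Fifteen concentrations, triplicates.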

Experiment [11] is described as follows: qHTS assay to identify small molecule agonists of the estrogen receptor beta (ER-beta) signaling pathway - cell viability counter screen (AID 1259380). Note: nearly all actives have a fitted effect of over 30% in size. Note: potency is the fitted concentration of half-maximal effect. The gist of the method:
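Compounds dissolved in DMSO were pin-transferred onto ER-beta-UAS-bla HEK293T cells that had settled 6 hr, and exposure ran 16 hr at 37C. Following the reporter read, CellTiter-Glo luminescence after 30 min at room temperature indicated cytotoxicity.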

Experiment [12] can be described thus: qHTS assay to identify small molecule agonists or antagonists of the thyroid stimulating hormone receptor (TSHR) signaling pathway - wild type cell line counter screen (AID 1259384; calls by dose curve). The gist of the method: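 Wild-type HEK293 cells were plated 18 h at 37 C/5% CO2, pin-dosed with compound plus Ro20-1724 medium, held 30 min at room temperature, then given cAMP-d2 and anti-cAMP-cryptate; fluorescence was read after 1 h. Fifteen concentrations, triplicate.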

Experiment [13] addresses Progesterone receptor (Homo sapiens) (UniProt P06401). The experiment is described as follows: qHTS assay to identify small molecule agonists of the progesterone receptor (PR) signaling pathway (AID 1346784; calls by dose curve; note: nearly all actives have a fitted effect of over 30% in size; note: potency is the fitted concentration of half-maximal effect). The gist of the method:
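Agonist qHTS: compounds pinned onto 3,000 PR-UAS-bla HEK 293T cells per well in charcoal-stripped serum medium, 16hr at 37C, then beta-lactamase activity measured by LiveBLAzer FRET fluorescence after 2 hours at room temperature.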

The target is the same in experiment [14]. Nature of the experiment: qHTS assay to identify small molecule antagonists of the progesterone receptor (PR) signaling pathway (AID 1346795; active = well fitted inhibition curve with a large enough effect in the signal ratio in the repeat runs, not every such curve was filed as active; the % refers to the signal ratio). In outline: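 Antagonist mode with agonist R5020 at 1 nM final and 16 hr incubation at 37C. Reporter was beta-lactamase driven by UAS in HEK293T (PR-UAS-bla), 2% charcoal-stripped serum; signal from LiveBLAzer FRET substrate, 2 hr at room temperature.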

Experiment [15] can be described thus: qHTS assay to identify small molecule agonists of the progesterone receptor (PR) signaling pathway - cell viability counter screen (AID 1346799; calls by dose curve; note: nearly all actives have a fitted effect of over 45% in size; note: potency is the fitted concentration of half-maximal effect). In outline:
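Cytotoxicity measured by CellTiter-Glo luminescence (30 min, RT) in the same wells as the PR beta-lactamase agonist read. Those HEK293T cells had 16 h compound treatment at 37 C in 2% charcoal-stripped FBS medium.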

Experiment [16] concerns the target Estrogen receptor (Homo sapiens) (UniProt P03372). The experiment is described as follows: qHTS assay to identify small molecule agonists of the estrogen receptor alpha (ER-alpha) signaling pathway in the presence of an antagonist (AID 1259383; calls by dose curve; note: nearly all actives have a fitted effect of over 15% in size; note: potency is the fitted concentration of half-maximal effect; for activation: top concentration of the series differs between compounds). In outline: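 Luminescent ERE-luciferase reporter, VM7Luc4E2 cells (endogenous ER-alpha); 10.0nM ICI-182,780 final; 15-point compound titration; 22hr at 37C; ONE-Glo, 30min RT.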

Experiment [17] concerns the target Estrogen receptor beta (Homo sapiens) (UniProt Q92731). Nature of the experiment: qHTS assay to identify small molecule agonists of the estrogen receptor beta (ER-beta) signaling pathway (AID 1259377; active = well fitted activation curve with a large enough effect in the signal ratio in the repeat runs, not every such curve was filed as active; the % refers to the signal ratio; note: potency is the fitted concentration of half-maximal effect). In outline:
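Ratiometric beta-lactamase FRET read-out came after 2 h substrate loading at room temperature. It followed 16 h compound treatment at 37C of GripTite HEK293T cells carrying a UAS-bla reporter, plated in 2% charcoal-stripped FBS medium.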

Several values for one entry are separate records, joined by “and”; a condition that tells them apart may be missing. Identical values can stand only once. Results filed as inconclusive are left out. Some structures have more than one record in an assay (separate samples or runs), and their calls can disagree. Activity calls are given as the source filed them. Unless noted, calls come from the whole dose curve; as a rule, active = well fitted curve in the direction sought with a large enough effect in the repeat runs; inconclusive = weak or mixed curves; inactive = no such curve, though single readings can be large; an effect the other way counts as inactive or inconclusive.

Chain of Thyrotropin receptor (Homo sapiens) (P16473 whole entry, looked up): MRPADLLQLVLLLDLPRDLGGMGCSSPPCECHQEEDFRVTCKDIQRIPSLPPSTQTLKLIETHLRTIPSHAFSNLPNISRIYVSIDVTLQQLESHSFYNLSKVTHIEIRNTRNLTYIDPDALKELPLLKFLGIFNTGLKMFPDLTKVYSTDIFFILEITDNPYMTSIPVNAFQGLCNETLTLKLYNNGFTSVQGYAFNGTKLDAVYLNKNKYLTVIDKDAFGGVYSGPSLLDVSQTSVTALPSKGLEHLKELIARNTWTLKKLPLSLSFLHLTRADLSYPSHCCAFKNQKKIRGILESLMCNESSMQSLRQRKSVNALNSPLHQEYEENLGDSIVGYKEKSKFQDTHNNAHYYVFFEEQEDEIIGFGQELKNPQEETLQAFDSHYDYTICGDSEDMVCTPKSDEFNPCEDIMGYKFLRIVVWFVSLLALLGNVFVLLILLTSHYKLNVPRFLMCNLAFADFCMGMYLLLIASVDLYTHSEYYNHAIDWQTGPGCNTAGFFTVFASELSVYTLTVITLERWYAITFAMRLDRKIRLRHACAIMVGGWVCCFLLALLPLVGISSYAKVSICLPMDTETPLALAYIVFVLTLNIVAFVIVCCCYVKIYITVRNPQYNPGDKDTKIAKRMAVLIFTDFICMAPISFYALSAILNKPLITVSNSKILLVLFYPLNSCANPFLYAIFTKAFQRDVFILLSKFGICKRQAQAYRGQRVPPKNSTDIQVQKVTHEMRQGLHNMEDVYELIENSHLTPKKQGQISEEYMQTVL
Chain of Progesterone receptor (Homo sapiens) (P06401 whole entry, looked up): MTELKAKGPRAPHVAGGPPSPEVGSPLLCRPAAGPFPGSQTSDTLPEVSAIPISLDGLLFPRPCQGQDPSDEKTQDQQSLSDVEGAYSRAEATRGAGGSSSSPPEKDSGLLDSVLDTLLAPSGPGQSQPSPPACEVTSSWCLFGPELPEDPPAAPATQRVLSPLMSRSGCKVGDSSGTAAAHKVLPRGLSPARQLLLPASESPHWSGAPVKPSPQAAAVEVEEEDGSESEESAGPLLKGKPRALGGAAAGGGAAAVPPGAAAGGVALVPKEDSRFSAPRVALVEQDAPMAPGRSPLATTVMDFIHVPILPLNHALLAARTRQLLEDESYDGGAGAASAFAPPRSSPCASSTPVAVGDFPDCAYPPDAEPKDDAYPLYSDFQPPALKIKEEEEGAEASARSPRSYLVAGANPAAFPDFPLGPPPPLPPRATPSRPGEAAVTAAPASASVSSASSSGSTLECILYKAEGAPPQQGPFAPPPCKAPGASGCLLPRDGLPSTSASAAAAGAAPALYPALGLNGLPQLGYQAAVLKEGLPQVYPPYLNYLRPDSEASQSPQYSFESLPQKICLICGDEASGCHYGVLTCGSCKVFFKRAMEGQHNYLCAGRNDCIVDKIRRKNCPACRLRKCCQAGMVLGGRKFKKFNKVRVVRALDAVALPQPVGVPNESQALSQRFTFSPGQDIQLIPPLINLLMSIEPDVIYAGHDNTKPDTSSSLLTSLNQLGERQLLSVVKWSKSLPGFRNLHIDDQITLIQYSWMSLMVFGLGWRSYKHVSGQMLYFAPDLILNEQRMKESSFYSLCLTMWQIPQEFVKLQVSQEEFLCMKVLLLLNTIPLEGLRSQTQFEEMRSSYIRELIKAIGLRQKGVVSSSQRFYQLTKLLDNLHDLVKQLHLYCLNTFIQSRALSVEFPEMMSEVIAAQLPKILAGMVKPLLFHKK
Chain of Estrogen receptor beta (Homo sapiens) (Q92731 whole entry, looked up): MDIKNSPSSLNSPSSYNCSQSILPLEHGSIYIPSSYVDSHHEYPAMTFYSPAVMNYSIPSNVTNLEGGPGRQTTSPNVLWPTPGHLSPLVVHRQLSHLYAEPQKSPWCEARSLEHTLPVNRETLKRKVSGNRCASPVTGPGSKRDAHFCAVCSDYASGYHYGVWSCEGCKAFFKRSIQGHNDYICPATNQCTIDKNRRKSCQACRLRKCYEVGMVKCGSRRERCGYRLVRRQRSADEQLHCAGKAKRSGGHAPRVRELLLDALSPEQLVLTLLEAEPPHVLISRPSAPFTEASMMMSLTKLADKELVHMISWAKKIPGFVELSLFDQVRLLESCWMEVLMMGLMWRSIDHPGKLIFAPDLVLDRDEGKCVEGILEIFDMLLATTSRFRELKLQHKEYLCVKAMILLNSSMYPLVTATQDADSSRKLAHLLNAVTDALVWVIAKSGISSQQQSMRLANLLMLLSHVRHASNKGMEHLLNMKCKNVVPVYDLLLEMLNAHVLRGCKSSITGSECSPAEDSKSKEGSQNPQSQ
Chain of Estrogen receptor (Homo sapiens) (P03372 whole entry, looked up): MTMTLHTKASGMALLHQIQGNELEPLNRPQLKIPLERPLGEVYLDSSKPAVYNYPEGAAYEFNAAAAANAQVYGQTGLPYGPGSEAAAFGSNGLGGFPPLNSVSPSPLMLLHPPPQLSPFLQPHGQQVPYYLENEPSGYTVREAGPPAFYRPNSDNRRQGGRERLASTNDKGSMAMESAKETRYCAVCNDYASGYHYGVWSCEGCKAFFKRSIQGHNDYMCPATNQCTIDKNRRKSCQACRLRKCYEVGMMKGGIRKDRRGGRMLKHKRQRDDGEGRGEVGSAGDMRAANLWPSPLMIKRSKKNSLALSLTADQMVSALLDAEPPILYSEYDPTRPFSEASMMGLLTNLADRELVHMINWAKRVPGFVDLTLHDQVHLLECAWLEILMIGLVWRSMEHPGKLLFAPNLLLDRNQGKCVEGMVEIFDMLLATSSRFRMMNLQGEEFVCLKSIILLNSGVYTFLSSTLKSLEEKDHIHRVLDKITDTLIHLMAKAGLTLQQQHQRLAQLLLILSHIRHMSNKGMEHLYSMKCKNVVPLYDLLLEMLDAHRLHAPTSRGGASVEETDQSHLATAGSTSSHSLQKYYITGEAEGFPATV

Take `COC1=CC(=O)O[C@@H](/C=C/c2ccc3c(c2)OCO3)C1`: the Potency entry in experiment [1], in [2], in experiment [3], in [4], in experiment [5] and in [6] was “inactive” each time. Besides, the Potency entry in [7] and in experiment [9] was “inactive” in each case. For the same compound, the compound was called inactive in experiment [8] and in experiment [10].

With `CCc1cnc(C2=NC(C)(C(C)C)C(=O)N2)c(C(=O)O)c1` (configuration not stated), the Potency entry in [1], in experiment [11], in [2], in experiment [3], in [4] and in [13] was “inactive” each time. For the same compound, the Potency result in [14], in experiment [5], in experiment [15], in [6], in experiment [7] and in experiment [9] was “inactive” in each case. Further, the compound was classed as inactive in experiment [12], in experiment [8] and in [10].

Turning to `O=C(NC(=O)c1cc(F)c(F)cc1Cl)Nc1cc(F)ccc1N1CCC(C(=O)O)CC1`, the Potency entry in experiment [1], in [11], in experiment [2], in experiment [16], in experiment [3] and in experiment [4] was “inactive” in each case. Besides, the Potency result in [14], in experiment [6], in experiment [7] and in experiment [9] was “inactive” throughout. For the same compound, the compound was classed as inactive in experiment [12], in experiment [8] and in experiment [10].

As for `COc1ccc(C(=O)c2c(C)n(CCN3CCOCC3)c3ccccc23)cc1`, the Potency entry in experiment [17], in experiment [1], in experiment [11], in [2], in experiment [4] and in experiment [6] was “inactive” each time. The Potency entry in [7] and in [9] was “inactive” in each case. Besides, the compound was called inactive in experiment [8] and in [10].

With `CC(C)c1ccc(OP(=O)(Oc2ccc(C(C)C)cc2)Oc2ccc(C(C)C)cc2)cc1`, the Potency entry in experiment [1], in experiment [16], in [3], in experiment [4], in [13] and in [6] was “inactive” throughout. Moreover, the Potency entry in [7] and in [9] was “inactive” throughout. Also, the Potency in experiment [11] is 21.8 µM (active) and 27.3 µM (active) and 21.7 µM (active); in experiment [2] it was 27.5 µM (active) and 30.6 µM (active); in experiment [5] it was 30.6 µM (active); in experiment [15], “inactive and 30.6 µM (active)”. Further, the result in [8] and in experiment [10] was inactive.

In the case of `O=C1c2ccccc2C(=O)N1SC(Cl)(Cl)Cl`, the Potency entry in experiment [17], in [2], in [16], in experiment [3], in experiment [4] and in experiment [13] was “inactive” throughout. Also, the Potency result in experiment [14], in experiment [5], in experiment [15] and in experiment [7] was “inactive” in each case. The Potency in experiment [1] is 26.9 µM (active) and 27.3 µM (active); in experiment [9], 33.3 µM (active). Moreover, in [10], the outcome was inactive.

On to `C#C[C@]1(O)CC[C@H]2[C@@H]3CCC4=CC(=O)CCC4=C3C=C[C@@]21CC`, for which the Potency entry in [1], in [2], in [3], in experiment [6], in [7] and in experiment [9] was “inactive” each time. For the same compound, the Potency in experiment [16] was 1.06 µM (active). Besides, the compound was classed as inactive in [12] and in experiment [10].

Take `C[C@]12CC[C@H]3[C@@H](CCC4=CC(=O)CC[C@@H]43)[C@@H]1CC[C@@H]2OC(=O)CCc1ccccc1`: the Potency was 3.35 µM (active) in [17] and 1.5 µM (active) in [13]. Moreover, the Potency entry in experiment [1], in [11], in experiment [2], in experiment [3], in [4] and in experiment [5] was “inactive” in each case. For the same compound, the Potency result in [6] and in experiment [7] was “inactive” throughout.

On to `CCCC1CCCCN1` (configuration not stated), for which the Potency result in [1], in [11], in experiment [2], in experiment [16], in experiment [3] and in experiment [4] was “inactive” each time. In addition, the Potency result in experiment [14], in experiment [15], in experiment [6], in experiment [7] and in [9] was “inactive” each time. In addition, the outcome in experiment [8] and in experiment [10] was inactive.

For `CCN(C(C)=O)c1cccc(-c2ccnc3c(C#N)cnn23)c1`, the Potency entry in experiment [1], in experiment [11], in experiment [2], in experiment [16], in [3] and in experiment [4] was “inactive” throughout. Besides, the Potency result in experiment [13], in experiment [14], in experiment [5], in experiment [15], in [6] and in experiment [7] was “inactive” in each case. Besides, the Potency entry in experiment [9] is “inactive”. In addition, the outcome in experiment [8] and in [10] was inactive.
